The text below walks through data of PubChem BioAssay (NCI).

Some test systems named below: DU-145 prostate; K-562 leukemia; MALME-3M melanoma; MDA-MB-231 breast; RXF 393 renal; SF-268 CNS; SF-295 CNS; SF-539 CNS; UACC-257 melanoma; M14 melanoma.
Assay in all cases: NCI-60 one-dose screen, 48 h (100 = growth as untreated, 0 = no growth, -100 = all killed)
Common to all, as to details: 10 µM

The panel holds about 83,000 compounds, 20% with a hit somewhere; the sample as a whole holds those more often.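 A percent growth of 40 corresponds to 60% growth inhibition; 0 means no net growth; -100 means all cells died. Active threshold: below 10.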 A number with no mark means an inactive call. Activity calls are given as the source filed them.

Take `CCCCCCCCCCCCCCCCCCCC(=O)NCCc1c[nH]c2ccc(OC(=O)NOCCOCCOCCOCCOCCOCCOCCOCCOCCOCCOCCOCCOCCOCCOCCOCCOCCOCCOCCOCCOCCOCCOC)cc12`: the growth in the assay on DU-145 prostate was 21.4%; with K-562 leukemia it was 8.69% (active); in the assay on MALME-3M melanoma, 8.02% (active); in the assay on MDA-MB-231 breast it was -74.1% (active); in the assay on RXF 393 renal it was 12%; in the assay on SF-268 CNS, 16.5%. Further, the growth is -28.5% (active) with SF-295 CNS, -13.8% (active) with SF-539 CNS and 6.88% (active) in the assay with UACC-257 melanoma.

With `O=C1NC(=NC23CC4CC(CC(C4)C2)C3)N/C1=C\c1ccc2ncsc2c1`, the growth with DU-145 prostate is 6.29% (active); in the assay with K-562 leukemia it was 10.5%; in the assay on MALME-3M melanoma, 2.66% (active); in the assay with MDA-MB-231 breast it was -8.83% (active); with RXF 393 renal, -63.6% (active); in the assay on SF-268 CNS it was -11.5% (active). Besides, the growth with SF-295 CNS was 13%; with SF-539 CNS, -23.9% (active); in the assay on UACC-257 melanoma, 26.7%.

`Nc1nnc(-c2c[nH]c3ccc(F)cc23)c(-c2c[nH]c3ncccc23)n1`: the growth with DU-145 prostate is 82%; in the assay with K-562 leukemia, 31.9%; with MALME-3M melanoma it was 71.6%; in the assay with MDA-MB-231 breast, 39.1%; with RXF 393 renal it was 82.8%; with SF-268 CNS it was 80.2%. Besides, the growth in the assay on SF-295 CNS is 36.6%; in the assay with SF-539 CNS it was 30%; in the assay with UACC-257 melanoma it was 105%.

As to `CS(=O)(=O)Nc1ccc(-c2ccc3c(c2)ncn3-c2ccc(NC(=O)Nc3ccc(Br)cc3)cc2)cc1`, the growth is 29.8% in the assay with DU-145 prostate; 4.89% (active) with K-562 leukemia; -20.2% (active) in the assay with MALME-3M melanoma; 13.6% in the assay on MDA-MB-231 breast; -16.8% (active) with RXF 393 renal; 26.4% in the assay on SF-268 CNS. Also, the growth in the assay on SF-295 CNS is -38.3% (active); in the assay with SF-539 CNS, -34.5% (active); in the assay with UACC-257 melanoma, -16.9% (active); with M14 melanoma, 4.32% (active).

As to `COc1ccc(OC)c(/C=N/NC(=O)c2ccc3nc(-c4ccc(Cl)cc4)[nH]c3c2)c1`, the growth with DU-145 prostate was 48%; in the assay on K-562 leukemia, 47.1%; with MALME-3M melanoma, 81.6%; with MDA-MB-231 breast it was 10.3%; in the assay with RXF 393 renal it was 3.46% (active); with SF-268 CNS, 57%. Also, the growth with SF-295 CNS was 48.1%; with SF-539 CNS it was 54.7%; in the assay with UACC-257 melanoma, 114%; in the assay on M14 melanoma, 69.1%.

Turning to `COc1ccc([C@H]2C(C(=O)c3ccc(Cl)cc3)C3(N[C@@H]2c2ccccc2)C(=O)Nc2ccc(Cl)cc23)cc1` (stereo partly drawn), the growth is 14.6% in the assay on DU-145 prostate; 3.72% (active) in the assay with K-562 leukemia; -10.6% (active) in the assay on MALME-3M melanoma; -68.3% (active) with MDA-MB-231 breast; -64.3% (active) with RXF 393 renal; 20.2% in the assay with SF-268 CNS. The growth is -63.2% (active) in the assay with SF-295 CNS, -46.1% (active) in the assay with SF-539 CNS, 9.2% (active) with UACC-257 melanoma and 11% with M14 melanoma.

For the compound `COc1ccc(CCN2C(=O)/C(=C/c3csc(C#N)n3)SC2=S)cc1`, the growth in the assay on DU-145 prostate was 0.405% (active); in the assay on K-562 leukemia, 1.79% (active); in the assay on MALME-3M melanoma, 7.27% (active); in the assay with MDA-MB-231 breast, 15.8%; in the assay on RXF 393 renal, -3.89% (active); in the assay with SF-268 CNS it was 33.2%. The growth in the assay on SF-295 CNS was 77.5%; in the assay with SF-539 CNS, -17.3% (active); with UACC-257 melanoma it was -35.3% (active); in the assay with M14 melanoma it was -40.6% (active).

For `COC[C@@H](CC(C)C)N=C1NC(=O)/C(=C/c2ccc3ncsc3c2)N1`, the growth is 15.7% in the assay on DU-145 prostate; 11.8% in the assay with K-562 leukemia; 8.01% (active) in the assay with MALME-3M melanoma; 9.26% (active) in the assay with MDA-MB-231 breast; -36.9% (active) in the assay with RXF 393 renal; 16% in the assay with SF-268 CNS. Besides, the values for the growth in the assay on SF-295 CNS, in the assay with SF-539 CNS and in the assay with UACC-257 melanoma were 23.2%, -20.5% (active) and 16.2%, respectively.

With `CC(C)CCSc1nc(NC2CC2)c(C#N)c(-c2ccc(C(C)C)cc2)n1`, the growth with DU-145 prostate is 120%; in the assay with K-562 leukemia, 100%; in the assay with MALME-3M melanoma, 108%; with MDA-MB-231 breast, 105%; in the assay with RXF 393 renal, 113%; in the assay on SF-268 CNS, 121%. For the same compound, the growth in the assay with SF-295 CNS is 100%; in the assay on SF-539 CNS it was 101%; with UACC-257 melanoma it was 103%.

`CN1CCN(c2ccc(C(=O)/C=C/c3ccc(C#N)cc3)cc2)CC1`: the growth was 82.1% in the assay with DU-145 prostate; 7.48% (active) in the assay on K-562 leukemia; 90.4% with MALME-3M melanoma; 65.8% in the assay with MDA-MB-231 breast; 63.9% in the assay on RXF 393 renal; 107% in the assay with SF-268 CNS. The growth in the assay on SF-295 CNS is 78.2%; in the assay with SF-539 CNS, 56.3%; with UACC-257 melanoma it was 90.4%; in the assay with M14 melanoma it was 79.6%.

For `CN1CCN(c2ccc(C(=O)/C=C/c3cc(Br)ccc3F)cc2)CC1`, the growth in the assay on DU-145 prostate is 44.8%; in the assay with K-562 leukemia it was -35.5% (active); with MALME-3M melanoma, 78.9%; in the assay with MDA-MB-231 breast it was 26.9%; in the assay with RXF 393 renal it was 38.8%; in the assay on SF-268 CNS, 88.6%. Also, the growth in the assay with SF-295 CNS was 60.7%; in the assay on SF-539 CNS, 2.31% (active); with UACC-257 melanoma, 73.8%; with M14 melanoma it was 52.1%.

For `O=C(N=Nc1c(O)[nH]c2ccc(Br)cc12)c1ccc2nc(-c3ccccc3)[nH]c2c1`, the growth was -60.5% (active) in the assay on DU-145 prostate; 1.09% (active) with K-562 leukemia; -99.2% (active) with MALME-3M melanoma; -97.5% (active) in the assay on MDA-MB-231 breast; -79.7% (active) with RXF 393 renal; -53.3% (active) with SF-268 CNS. Besides, the growth in the assay with SF-295 CNS was -81.9% (active); with SF-539 CNS, -97.9% (active); with UACC-257 melanoma, -19.9% (active); in the assay on M14 melanoma, -85.9% (active).

In the case of `NS(=O)(=O)c1ccc(N=Nc2c(O)n(CC(=O)Nc3ccccc3Br)c3ccccc23)cc1`, the growth is 34.7% in the assay on DU-145 prostate; 27.2% in the assay with K-562 leukemia; 26.5% in the assay with MALME-3M melanoma; 11.2% in the assay with MDA-MB-231 breast; 27.6% in the assay on RXF 393 renal; 86.6% with SF-268 CNS. Besides, the growth is 25.8% in the assay on SF-295 CNS, 5.32% (active) with SF-539 CNS and 50% in the assay on UACC-257 melanoma.

Regarding `O=C(N/N=C/c1ccc(B(O)O)o1)c1[nH]c2ccc(Br)cc2c1-c1ccccc1`, the growth in the assay with DU-145 prostate is 40.9%; in the assay with K-562 leukemia it was 7.21% (active); in the assay on MALME-3M melanoma, 61.1%; in the assay with MDA-MB-231 breast, 28.1%; in the assay on RXF 393 renal, 1.27% (active); in the assay with SF-268 CNS, 51.1%. The growth in the assay with SF-295 CNS was -8.66% (active); in the assay with SF-539 CNS it was -33.4% (active); with UACC-257 melanoma, 63.4%.
